Source: PubChem BioAssay (Tox21)
Inconclusive results are not listed. Calls of active or inactive are those of the source. Calls follow the shape of the dose curve; as a rule, active = well fitted curve in the direction sought with a large enough effect in the repeat runs; inconclusive = weak or mixed curves; inactive = no such curve, though single readings can be large; an effect the other way counts as inactive or inconclusive.

Legend:
[1] = qHTS RealTime-Glo MT Cell Viability Assay in HepG2 cells - 24 hour (AID 1224867); also: nearly all actives have a fitted effect of over 50% in size
How it was run: (§1)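 Real-time, nonlytic viability: 600 HepG2 cells/well mixed with NanoLuc enzyme plus prosubstrate; 5 h settle, compound (DMSO) added by pintool; luminescence monitored over 40 h at 37 C.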

[2] = qHTS RealTime-Glo MT Cell Viability Assay in HEK293 cells - 32 hour (AID 1224868); also: top concentration of the series differs between compounds; nearly all actives have a fitted effect of over 50% in size
How it was run: (§2)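 Cells + reagent dispensed (600 cells/well, HEK293) → 5 h at 37 C/5% CO2 → 23 nL compound in DMSO pinned → 40 h at 37 C → luminescence read at 0, 8, 16, 24, 32, 40 h.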

[3] = A CellTox Green Cytotoxicity Assay to monitor cytotoxicity in HEK293 cells - 0 hour (AID 1224869); also: nearly all actives have a fitted effect of over 50% in size
How it was run: (§3)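 Fluorescence intensity, read at 0, 8, 16, 24, 32 and 40 h of compound treatment, reflected dye binding to DNA of dead HEK293 cells; compounds (23 nL, DMSO) were added 5 h after plating cells with reagent.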

[4] = qHTS RealTime-Glo MT Cell Viability Assay in HepG2 cells - 40 hour (AID 1224870); also: nearly all actives have a fitted effect of over 50% in size
How it was run: (§4)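 HepG2 cells mixed with RealTime-Glo MT reagents (NanoLuc plus cell-permeant prosubstrate) were seeded at 600 cells/well, incubated 5 h at 37 C/5% CO2, then pinned with compounds in DMSO; nonlytic luminescence tracked viability during 40 h treatment.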

[5] = A CellTox Green Cytotoxicity Assay to monitor cytotoxicity in HEK293 cells - 40 hour (AID 1224871); also: nearly all actives have a fitted effect of over 45% in size
How it was run: as §3

[6] = qHTS RealTime-Glo MT Cell Viability Assay in HEK293 cells - 16 hour (AID 1224872)
How it was run: as §2

[7] = qHTS RealTime-Glo MT Cell Viability Assay in HEK293 cells - 40 hour (AID 1224874); conditions: RealTime-Glo luminescence, hits give low values; also: nearly all actives have a fitted effect of over 50% in size
How it was run: (§5)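 Viable HEK293 cells reduce a cell-permeant prosubstrate; the product diffuses out and is consumed by NanoLuc in the medium to give light. Compounds went in after a 5 h incubation and plates were read over the treatment course.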

[8] = A CellTox Green Cytotoxicity Assay to monitor cytotoxicity in HEK293 cells - 24 hour (AID 1224875); also: series mostly up to about 77 µM; nearly all actives have a fitted effect of over 45% in size
How it was run: as §3

[9] = A CellTox Green Cytotoxicity Assay to monitor cytotoxicity in HepG2 cells - 16 hour (AID 1224876); also: nearly all actives have a fitted effect of over 45% in size
How it was run: (§6)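 Using 1536-well format, dye-containing HepG2 suspension was seeded, allowed 5 h at 37 C/5% CO2, dosed by pintool with compounds, positive and negative controls, and imaged for fluorescence across 40 h.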

[10] = qHTS RealTime-Glo MT Cell Viability Assay in HepG2 cells - 32 hour (AID 1224877); also: nearly all actives have a fitted effect of over 55% in size
How it was run: as §1

[11] = A CellTox Green Cytotoxicity Assay to monitor cytotoxicity in HepG2 cells - 24 hour (AID 1224878); also: nearly all actives have a fitted effect of over 45% in size
How it was run: as §6

[12] = A CellTox Green Cytotoxicity Assay to monitor cytotoxicity in HepG2 cells - 40 hour (AID 1224879); also: nearly all actives have a fitted effect of over 40% in size; also: potency is read from the fitted curve at half-maximal effect
How it was run: as §6

[13] = qHTS RealTime-Glo MT Cell Viability Assay in HEK293 cells - 0 hour (AID 1224880)
How it was run: as §5

[14] = A CellTox Green Cytotoxicity Assay to monitor cytotoxicity in HEK293 cells - 32 hour (AID 1224881); also: nearly all actives have a fitted effect of over 40% in size
How it was run: as §3

[15] = A CellTox Green Cytotoxicity Assay to monitor cytotoxicity in HepG2 cells - 0 hour (AID 1224882); also: nearly all actives have a fitted effect of over 35% in size
How it was run: as §6

[16] = A CellTox Green Cytotoxicity Assay to monitor cytotoxicity in HepG2 cells - 32 hour (AID 1224883); also: nearly all actives have a fitted effect of over 50% in size; also: potency is read from the fitted curve at half-maximal effect
How it was run: as §6

[17] = A CellTox Green Cytotoxicity Assay to monitor cytotoxicity in HEK293 cells - 8 hour (AID 1224884); also: nearly all actives have a fitted effect of over 35% in size
How it was run: as §3

[18] = qHTS RealTime-Glo MT Cell Viability Assay in HepG2 cells - 16 hour (AID 1224885); also: nearly all actives have a fitted effect of over 50% in size
How it was run: as §1

[19] = qHTS RealTime-Glo MT Cell Viability Assay in HEK293 cells - 24 hour (AID 1224886)
How it was run: as §2

[20] = qHTS RealTime-Glo MT Cell Viability Assay in HepG2 cells - 8 hour (AID 1224873); also: nearly all actives have a fitted effect of over 55% in size
How it was run: as §4
% is scaled to controls: 0 for no effect and ±100 for the full control effect.

Cc1ccc(S(=O)(=O)NC(=O)NN2CC3CCCC3C2)cc1 (stereo not given)
inactive: outcome [1] | outcome [2] | outcome [3] | outcome [4] | Potency [5] | outcome [6] | max response [7] 5.04% | Potency [8] | Potency [9] | outcome [10] | Potency [11] | Potency [12] | Potency [13] | Potency [14] | Potency [15] | Potency [16] | Potency [17] | outcome [18] | outcome [19]

Cc1cccc(N)n1
inactive: outcome [1] | outcome [2] | outcome [3] | outcome [4] | Potency [5] | outcome [6] | max response [7] -4.06% | Potency [8] | Potency [9] | outcome [10] | Potency [11] | Potency [12] | Potency [13] | Potency [14] | Potency [15] | Potency [16] | Potency [17] | outcome [18] | outcome [19]

O=C(c1ccccc1)c1cccc(O)c1
inactive: outcome [1] | outcome [2] | outcome [3] | outcome [4] | Potency [5] | outcome [6] | outcome [20] | Potency [8] | Potency [9] | outcome [10] | Potency [11] | Potency [12] | Potency [13] | Potency [14] | Potency [15] | Potency [16] | Potency [17] | outcome [18] | outcome [19]

CNC(=O)c1c(I)c(NC(C)=O)c(I)c(C(=O)O)c1I
inactive: outcome [1] | outcome [2] | outcome [3] | outcome [4] | Potency [5] | outcome [6] | outcome [20] | max response [7] 3.75% | outcome [10] | Potency [11] | Potency [12] | Potency [13] | Potency [14] | Potency [15] | Potency [16] | outcome [18] | outcome [19]

CC(=O)SCC(CC(=O)c1ccc(C)cc1)C(=O)O (stereo not given)
inactive: outcome [1] | outcome [2] | outcome [3] | outcome [4] | Potency [5] | outcome [6] | outcome [20] | max response [7] -0.0795% | outcome [10] | Potency [11] | Potency [12] | Potency [13] | Potency [14] | Potency [15] | Potency [17] | outcome [18] | outcome [19]

Cc1ccc(NC(N)=O)cc1
inactive: outcome [1] | outcome [2] | outcome [3] | outcome [4] | Potency [5] | outcome [6] | max response [7] 11.1% | Potency [8] | Potency [9] | outcome [10] | Potency [11] | Potency [12] | Potency [13] | Potency [14] | Potency [15] | Potency [16] | Potency [17] | outcome [18] | outcome [19]

CCCCC(O)/C=C(C)/C=C/C=C/C(=O)N1CCCC1=O (stereo not given)
inactive: outcome [1] | outcome [2] | outcome [3] | outcome [4] | Potency [5] | outcome [6] | outcome [20] | max response [7] 2.14% | Potency [9] | Potency [11] | Potency [12] | Potency [13] | Potency [14] | Potency [15] | Potency [16] | Potency [17] | outcome [18] | outcome [19]

CC(=O)Oc1ccc(C(C)=O)cc1
inactive: outcome [1] | outcome [2] | outcome [3] | outcome [4] | Potency [5] | outcome [6] | outcome [20] | max response [7] -8% | Potency [11] | Potency [12] | Potency [13] | Potency [16] | Potency [17] | outcome [18] | outcome [19]

COc1cc(NS(=O)(=O)c2ccc(N)cc2)ncn1
inactive: outcome [1] | outcome [2] | outcome [3] | outcome [4] | Potency [5] | outcome [6] | max response [7] 7.65% | Potency [8] | Potency [9] | outcome [10] | Potency [11] | Potency [12] | Potency [13] | Potency [14] | Potency [16] | Potency [17] | outcome [18] | outcome [19]

CN(C)CCc1c[nH]c2ccc(CS(=O)(=O)N3CCCC3)cc12
inactive: outcome [1] | outcome [2] | outcome [3] | outcome [4] | Potency [5] | outcome [6] | max response [7] 7.03% | Potency [8] | Potency [9] | outcome [10] | Potency [11] | Potency [12] | Potency [13] | Potency [14] | Potency [15] | Potency [16] | Potency [17] | outcome [18] | outcome [19]

CCCCNCC
inactive: outcome [1] | outcome [2] | outcome [3] | outcome [4] | Potency [5] | outcome [6] | max response [7] -1.39% | Potency [8] | Potency [9] | outcome [10] | Potency [11] | Potency [12] | Potency [13] | Potency [14] | Potency [15] | Potency [16] | Potency [17] | outcome [18] | outcome [19]

CCCc1ncc(C(=O)O)s1
inactive: outcome [1] | outcome [2] | outcome [3] | outcome [4] | Potency [5] | outcome [6] | outcome [20] | max response [7] 0.25% | Potency [9] | outcome [10] | Potency [12] | Potency [13] | Potency [14] | Potency [15] | Potency [16] | Potency [17] | outcome [19]

CC(C)(C)c1ccc(N)cc1
inactive: outcome [1] | outcome [2] | outcome [3] | outcome [4] | Potency [5] | outcome [6] | outcome [20] | max response [7] -2.84% | outcome [10] | Potency [13] | Potency [14] | Potency [15] | Potency [17] | outcome [18] | outcome [19]
active: Potency [12] 61.7 µM | Potency [16] 61.7 µM

CCOC(=O)CC
inactive: outcome [1] | outcome [2] | outcome [3] | outcome [4] | Potency [5] | outcome [6] | max response [7] 19% | Potency [8] | Potency [9] | outcome [10] | Potency [11] | Potency [12] | Potency [13] | Potency [15] | Potency [16] | Potency [17] | outcome [19]
